Results reported in PubChem BioAssay (NCI).
About 79,000 compounds went through this panel and 15% of them were active in at least one assay; those are over-represented in the sample as a whole. The source made the active and inactive calls. No stated cut-off is given here; in the data, active means growth inhibition above about 70%; inactive means the rest.

How the values were obtained:
[1] = NCI Yeast Anticancer Drug Screen. Data for the rad52 strain (AID 147);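 further: 0% = growth of vehicle-treated control cultures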; settings: S. cerevisiae rad52 mutant growth inhibition, hits give high values
Summary of the method: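 Here a repair-compromised yeast strain receives each compound; its growth is then quantified and normalised to vehicle-only controls.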

[2] = NCI Yeast Anticancer Drug Screen. Data for the wt1 strain (AID 149);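 further: 0% = growth of vehicle-treated wt1 cultures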; settings: S. cerevisiae wt1 strain (SPY 50644) growth inhibition, hits give high values
Summary of the method: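 Each compound is tested on wt1 yeast and the loss of growth versus vehicle gives the inhibition value.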

[3] = NCI Yeast Anticancer Drug Screen. Data for the rad50EPP+ strain (AID 151);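 further: 0% = growth of vehicle-treated control cultures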; settings: S. cerevisiae rad50 mutant strain, hits give high values
Summary of the method: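 Read-out is yeast growth inhibition relative to vehicle; cells used were the rad50EPP+ strain.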

[4] = NCI Yeast Anticancer Drug Screen. Data for the mgt1 strain (AID 153); settings: S. cerevisiae mgt1 mutant growth inhibition, hits give high values
Summary of the method: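 Measured: inhibition of mgt1 yeast growth by compound, normalized to vehicle-treated cultures.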

[5] = NCI Yeast Anticancer Drug Screen. Data for the rad50 strain (AID 155);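 further: 0% = growth of vehicle-only cultures of the same strain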; settings: S. cerevisiae rad50 strain growth inhibition, hits give high values
Summary of the method: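 Vehicle-treated cultures provide the reference for the growth inhibition reported for compound-exposed, repair-deficient yeast.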

[6] = NCI Yeast Anticancer Drug Screen. Data for the mec2-1 strain (AID 157); settings: S. cerevisiae mec2-1 strain, hits give high values
Summary of the method: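 Using mec2-1 yeast: add compound, measure growth, express inhibition versus vehicle-treated cultures.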

[7] = NCI Yeast Anticancer Drug Screen. Data for the rad14 strain (AID 159);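 further: 0% = growth of vehicle-treated control cultures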; settings: S. cerevisiae rad14 strain growth inhibition, hits give high values
Summary of the method: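 Inhibition of growth is reported for a repair-deficient yeast mutant following compound treatment, calculated relative to cultures that received vehicle.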

[8] = NCI Yeast Anticancer Drug Screen. Data for the sgs1 mgt1 strain (AID 161);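 further: 0% = growth of cultures given vehicle only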; settings: S. cerevisiae sgs1 mgt1 strain, hits give high values
Summary of the method: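 Growth of a repair-deficient yeast mutant was monitored after compound treatment and expressed as inhibition relative to vehicle-treated cultures.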

[9] = NCI Yeast Anticancer Drug Screen. Data for the CLN2oe strain (AID 163);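 further: 0% = growth of vehicle-only control cultures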; settings: S. cerevisiae CLN2oe strain, hits give high values
Summary of the method: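 Whole-cell yeast growth assay. A strain engineered for altered cell-cycle control received compound, and inhibition relative to vehicle-treated cultures was recorded.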

[10] = NCI Yeast Anticancer Drug Screen. Data for the cln2 rad14 strain (AID 165);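 further: 0% = growth equal to vehicle treated cultures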; settings: S. cerevisiae cln2 rad14 strain, hits give high values
Summary of the method: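 Yeast strain cln2 rad14, bearing defects in cell cycle control and DNA repair, serves as the test system; values reflect growth inhibition compared with vehicle.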

[11] = NCI Yeast Anticancer Drug Screen. Data for the bub3 strain (AID 167); settings: S. cerevisiae bub3 mutant strain, hits give high values
Summary of the method: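 Mutant yeast screening strain plus compound; vehicle-treated cultures serve as the 0% inhibition reference.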

[12] = NCI Yeast Anticancer Drug Screen. Data for the mlh1 strain (AID 171);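 further: 0% = growth of vehicle-treated control cultures of the same strain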; settings: S. cerevisiae mlh1 strain growth inhibition, hits give high values
Summary of the method: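 A yeast strain with a defined genetic lesion serves as the test organism. Cultures receive compound or vehicle, and growth is measured.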

[13] = NCI Yeast Anticancer Drug Screen. Data for the sgs1 strain (AID 173);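 further: 0% = growth of vehicle-only control cultures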; settings: S. cerevisiae sgs1 mutant, hits give high values
Summary of the method: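 A genetically defined yeast mutant is incubated with the test compound, and its growth is compared to that of the same strain given vehicle.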

[14] = NCI Yeast Anticancer Drug Screen. Data for the mlh1 rad18 strain (AID 175); settings: S. cerevisiae mlh1 rad18 strain growth inhibition, hits give high values
Summary of the method: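 Steps: expose repair-defective yeast to compound; measure growth; express inhibition against vehicle-treated controls.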

[15] = NCI Yeast Anticancer Drug Screen. Data for the rad18 strain (AID 177); settings: S. cerevisiae rad18 mutant growth inhibition, hits give high values
Summary of the method: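 Measured value is growth inhibition of a yeast strain bearing a DNA repair alteration, referenced to vehicle-treated cells.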

[16] = NCI Yeast Anticancer Drug Screen. Data for the wt2 strain (AID 169); settings: S. cerevisiae wt2 strain growth inhibition, hits give high values
Summary of the method: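 Treated yeast vs. vehicle-treated yeast: growth inhibition determined.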

[17] = at 5.0 µM (retest, dose inferred, filed as 0.5)
[18] = at 50.0 µM (retest, dose inferred, filed as 5.0)

Measured: growth inhibition

S=C(Nc1ccc(Cl)c(Cl)c1)SCc1ccc2c(c1)OCO2
active: [1]; at 11.0 µM 99% | [1]; at 33.0 µM 99% | [1]; at 100.0 µM 94% | [2]; at 11.0 µM 100% | [2]; at 33.0 µM 99% | [2]; at 100.0 µM 96% | [3]; at 3.7 µM 84% | [3]; at 11.0 µM 99% | [3]; at 33.0 µM 99% | [3]; at 100.0 µM 97% | [4]; at 11.0 µM 99% | [4]; at 33.0 µM 99% | [4]; at 100.0 µM 97% | [5]; at 11.0 µM 99% | [5]; at 33.0 µM 99% | [5]; [18] 97% | [5]; at 50.0 µM 87.3% | [5]; at 100.0 µM 94% | [6]; [17] 78% | [6]; at 11.0 µM 100% | [6]; at 33.0 µM 99% | [6]; [18] 98% | [6]; at 50.0 µM 92.1% | [6]; at 100.0 µM 97% | [7]; at 11.0 µM 100% | [7]; at 33.0 µM 99% | [7]; at 100.0 µM 96% | [8]; [17] 77% | [8]; [18] 98% | [8]; at 50.0 µM 89.6% | [9]; at 11.0 µM 99% | [9]; at 33.0 µM 99% | [9]; at 100.0 µM 93% | [10]; [18] 97% | [10]; at 50.0 µM 87.6% | [11]; [17] 76% | [11]; at 11.0 µM 99% | [11]; at 33.0 µM 99% | [11]; [18] 98% | [11]; at 50.0 µM 88.2% | [11]; at 100.0 µM 96% | [12]; at 11.0 µM 99% | [12]; at 33.0 µM 99% | [12]; at 100.0 µM 95% | [13]; at 11.0 µM 99% | [13]; at 33.0 µM 99% | [13]; at 100.0 µM 96% | [14]; [17] 90% | [14]; [18] 97% | [14]; at 50.0 µM 88.7% | [15]; at 11.0 µM 99% | [15]; at 33.0 µM 99% | [15]; at 100.0 µM 96%
inactive: [1]; at 1.2 µM 6% | [1]; at 3.7 µM 54% | [2]; at 1.2 µM 1% | [2]; at 3.7 µM 49% | [3]; at 1.2 µM 27% | [4]; at 1.2 µM -2% | [4]; at 3.7 µM 15% | [5]; at 1.2 µM -4% | [5]; at 3.7 µM 40% | [5]; [17] 52% | [6]; at 1.2 µM -2% | [6]; at 3.7 µM 6% | [7]; at 1.2 µM 4% | [7]; at 3.7 µM 54% | [9]; at 1.2 µM -4% | [9]; at 3.7 µM -13% | [10]; [17] 5% | [11]; at 1.2 µM -7% | [11]; at 3.7 µM 29% | [12]; at 1.2 µM -6% | [12]; at 3.7 µM 66% | [13]; at 1.2 µM 6% | [13]; at 3.7 µM 38% | [15]; at 1.2 µM -7% | [15]; at 3.7 µM 34%

CC(Br)C(=O)c1ccc2cc(Br)c3ccccc3c2c1 (stereo not drawn)
active: [8]; [18] 76% | [8]; at 50.0 µM 74.5%
inactive: [1]; at 1.2 µM -2% | [1]; at 3.7 µM -2% | [1]; at 11.0 µM -2% | [1]; at 33.0 µM 4% | [1]; at 100.0 µM 2% | [2]; at 1.2 µM 0% | [2]; at 3.7 µM 0% | [2]; at 11.0 µM 1% | [2]; at 33.0 µM -5% | [2]; at 100.0 µM -3% | [3]; at 1.2 µM 2% | [3]; at 3.7 µM 14% | [3]; at 11.0 µM 24% | [3]; at 33.0 µM 35% | [3]; at 100.0 µM 39% | [4]; at 1.2 µM -1% | [4]; at 3.7 µM -1% | [4]; at 11.0 µM -1% | [4]; at 33.0 µM 2% | [4]; at 100.0 µM 5% | [5]; at 1.2 µM 1% | [5]; at 3.7 µM -2% | [5]; [17] -3% | [5]; at 11.0 µM 10% | [5]; at 33.0 µM 0% | [5]; [18] 41% | [5]; at 50.0 µM 63.7% | [5]; at 100.0 µM 0% | [6]; at 1.2 µM 2% | [6]; at 3.7 µM 4% | [6]; [17] -5% | [6]; at 11.0 µM 6% | [6]; at 33.0 µM 6% | [6]; [18] 12% | [6]; at 50.0 µM 27.4% | [6]; at 100.0 µM 16% | [7]; at 1.2 µM 0% | [7]; at 3.7 µM -1% | [7]; at 11.0 µM 0% | [7]; at 33.0 µM -5% | [7]; at 100.0 µM 17% | [8]; [17] 2% | [10]; [17] -24% | [10]; [18] -32% | [10]; at 50.0 µM 26.5% | [11]; at 1.2 µM -7% | [11]; at 3.7 µM -1% | [11]; [17] -10% | [11]; at 11.0 µM 3% | [11]; at 33.0 µM 2% | [11]; [18] 23% | [11]; at 50.0 µM 58% | [11]; at 100.0 µM -3% | [16]; at 1.2 µM -3% | [16]; at 3.7 µM -1% | [16]; at 11.0 µM -1% | [16]; at 33.0 µM 3% | [16]; at 100.0 µM 4%
